# The panel holds about 79,000 compounds, 15% with a hit somewhere; the sample as a whole holds those more often. A number with no mark means an inactive call. Active and inactive are the calls of the source. Cut-off read from the data, not from the text of the source: active = growth inhibition above about 70%; inactive = the rest.
# Legend:
# [1] = NCI Yeast Anticancer Drug Screen. Data for the rad50 strain (AID 155);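 note: 0% = growth of vehicle-only cultures of the same strain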; conditions: S. cerevisiae rad50 strain growth inhibition, stronger effect = higher value
# Outline: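 Genetically altered yeast (DNA repair pathway); compound treatment; growth inhibition vs vehicle ctrl.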
# [2] = NCI Yeast Anticancer Drug Screen. Data for the mec2-1 strain (AID 157); conditions: S. cerevisiae mec2-1 strain, stronger effect = higher value
# Outline: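 Growth inhibition is read against vehicle-treated controls after compound exposure of the mec2-1 yeast strain, which is defective in DNA damage repair or cell cycle control.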
# [3] = NCI Yeast Anticancer Drug Screen. Data for the sgs1 mgt1 strain (AID 161);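 note: 0% = growth of cultures given vehicle only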; conditions: S. cerevisiae sgs1 mgt1 strain, stronger effect = higher value
# Outline: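 This yeast growth screen uses a strain with defined DNA-repair lesions; compound-treated growth is compared with vehicle-treated growth.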
# [4] = NCI Yeast Anticancer Drug Screen. Data for the cln2 rad14 strain (AID 165);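 note: 0% = growth equal to vehicle treated cultures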; conditions: S. cerevisiae cln2 rad14 strain, stronger effect = higher value
# Outline: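 Growth inhibition, relative to vehicle-treated controls, is the read-out. The test organism is a yeast strain with defined genetic alterations, cln2 rad14.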
# [5] = NCI Yeast Anticancer Drug Screen. Data for the bub3 strain (AID 167); conditions: S. cerevisiae bub3 mutant strain, stronger effect = higher value
# Outline: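 Yeast carrying a defined mutation is treated with each compound, and growth is compared with that of vehicle-exposed cells to give inhibition.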
# [6] = NCI Yeast Anticancer Drug Screen. Data for the mlh1 rad18 strain (AID 175); conditions: S. cerevisiae mlh1 rad18 strain growth inhibition, stronger effect = higher value
# Outline: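 Cells of a genetically altered yeast strain, deficient in DNA damage repair, were treated with compound. Their growth was then compared with that of vehicle-treated cultures to give inhibition.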
# [7] = at 5.0 µM (retest, dose inferred, filed as 0.5)
# [8] = at 50.0 µM (retest, dose inferred, filed as 5.0)
Structure (SMILES),"growth inhibition [1, 7]","growth inhibition [1, 8]",growth inhibition ([1]; at 50.0 µM),"growth inhibition [2, 7]","growth inhibition [2, 8]",growth inhibition ([2]; at 50.0 µM),"growth inhibition [3, 7]","growth inhibition [3, 8]",growth inhibition ([3]; at 50.0 µM),"growth inhibition [4, 7]","growth inhibition [4, 8]",growth inhibition ([4]; at 50.0 µM),"growth inhibition [5, 7]","growth inhibition [5, 8]",growth inhibition ([5]; at 50.0 µM),"growth inhibition [6, 7]","growth inhibition [6, 8]",growth inhibition ([6]; at 50.0 µM)
COC(=O)c1cc2c(oc1=O)-c1ccccc1N(C=O)C2,-3%,-8%,0.3%,-9%,-11%,-8.75%,-13%,-11%,11.4%,-11%,-9%,-55.8%,-16%,-24%,-35.1%,0%,-21%,2.1%
Cc1ccc(NN)cc1,23%,97% (active),83.8% (active),0%,69%,40.7%,26%,46%,70.3% (active),4%,75% (active),21.1%,3%,96% (active),52.6%,11%,94% (active),80.5% (active)
CSC(=S)N/N=C(\C)c1ccc[nH]1,-2%,96% (active),83.8% (active),0%,96% (active),90.8% (active),13%,96% (active),79.7% (active),-13%,92% (active),72.6% (active),0%,97% (active),90.2% (active),2%,77% (active),85.7% (active)
O=C1C(Cl)=C(N2C(=O)CCCC2=O)C(=O)c2ccccc21,100% (active),99% (active),89.2% (active),100% (active),99% (active),90.2% (active),100% (active),99% (active),91.5% (active),99% (active),99% (active),89.8% (active),100% (active),99% (active),89.1% (active),99% (active),99% (active),88.3% (active)
CCCCN(CCCC)CN1C(=O)/C(=C/c2ccc(NC(C)=O)cc2)NC1=S,7%,62%,78% (active),-7%,64%,79.6% (active),-1%,64%,79.9% (active),-2%,63%,79.8% (active),-15%,53%,72.7% (active),-3%,79% (active),86.2% (active)
Cc1cc(NCCO)nc2c1ccc1ccccc12,5%,9%,53.9%,3%,-2%,35.6%,3%,16%,46%,-2%,23%,16.6%,-3%,16%,19%,2%,28%,61.2%
CC(=O)O[C@H]1CC[C@@]2(C)C(CC[C@]3(C)C2CC=C2[C@@H]4CC(C)(C)CC[C@]4(C(=O)NCCN(C)C)CCC23C)C1(C)C (some centres undefined),-3%,94% (active),77% (active),-2%,98% (active),95.4% (active),-2%,98% (active),72.7% (active),-4%,57%,5.3%,-2%,87% (active),-21.4%,-2%,93% (active),97.7% (active)
C[C@H](CCC1=NCCN1)[C@H]1CC[C@H]2[C@@H]3[C@H](O)C[C@@H]4C[C@H](O)CC[C@]4(C)[C@H]3CC[C@]12C,-19%,99% (active),91.5% (active),-2%,100% (active),93% (active),3%,100% (active),91.7% (active),-6%,99% (active),91% (active),0%,99% (active),91.6% (active),4%,99% (active),91% (active)

# Reference: PubChem BioAssay (NCI)
